Results published in PubChem BioAssay (EPA / NIEHS).
Several values for one entry are separate records, joined by “and”; a condition that tells them apart may be missing. Identical values can stand only once. Activity calls are given as the source filed them. Rule for the calls: active = hit-call score of the fitted dose curve at least 0.9, where 1 is the maximum; inactive = score below 0.9.

What follows are compounds tested on Cyclin D2 (CCND2), CCND2 (gene 894) (assay: LTEA_HepaRG_CCND2: Life Technologies and Expression Analysis (LTEA) Assay for Cyclin D2 (CCND2) using HepaRG (AID 2283449;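 note: CCND2 transcript measured by TaqMan qRT-PCR and normalised to three housekeeping genes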)). Settings: mRNA level, 48 h; actives raise or lower the signal.
Procedure, shortened: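 Differentiated human HepaRG cells were exposed for 48 h in serum-free induction medium to eight half-log concentrations topping at 100 uM (0.5% DMSO vehicle). CCND2 mRNA was quantified by TaqMan qRT-PCR, normalised to ACTB, GAPDH and POLR2A, and fitted bidirectionally against DMSO.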
In the case of `CCOC(=O)CC(SP(=S)(OC)OC)C(=O)OCC` (configuration not stated), the outcome is reported as “inactive”.
For `CS/C(C)=N/OC(=O)N(C)SN(C)C(=O)O/N=C(\C)SC`, the outcome was “inactive”.
In the case of `OC(c1ccc(Cl)cc1)(c1cncnc1)c1ccccc1Cl` (configuration not stated), the outcome is reported as “inactive”.
For `C=CCC1=C(C)C(OC(=O)C2C(C=C(C)C)C2(C)C)CC1=O` (configuration not stated), the outcome was “inactive”.
In the case of `Oc1ccccc1-c1ccccc1`, the outcome is reported as “inactive”.
For `CO/C=C(/C(=O)OC)c1ccccc1Oc1cc(Oc2ccccc2C#N)ncn1`, the outcome was “inactive”.
In the case of `N#CC(CCc1ccc(Cl)cc1)(Cn1cncn1)c1ccccc1` (configuration not stated), the outcome is reported as “inactive”.
With `COc1nc(NC(C)C)nc(NC(C)C)n1` the outcome was “inactive”.
For `CNC(=S)S`, the outcome was “inactive”.
For `C=CCC1=C(C)[C@@H](OC(=O)[C@@H]2[C@@H](C=C(C)C)C2(C)C)CC1=O`, the outcome was “inactive”.
`CCNc1nc(Cl)nc(NCC)n1` was tested, and the outcome was “inactive”.
For `CON(C)C(=O)Nc1ccc(Cl)c(Cl)c1`, the outcome was “inactive”.
For `CCOc1cc(Oc2ccc(C(F)(F)F)cc2Cl)ccc1[N+](=O)[O-]`, the outcome was “inactive”.
For `CC1=C(C(=O)Nc2ccccc2)SCCO1`, the outcome was “inactive”.
With `CC1COC(Cn2cncn2)(c2ccc(Oc3ccc(Cl)cc3)cc2Cl)O1` (configuration not stated) the outcome was “inactive”.
For `CCON=C(CC)C1=C(O)CC(c2c(C)cc(C)cc2C)CC1=O` (configuration not stated), the outcome was “inactive”.
In the case of `Cc1cc(Cl)ccc1OCC(=O)O`, the outcome is reported as “inactive”.
In the case of `CCCCNC(=O)n1c(NC(=O)OC)nc2ccccc21`, the outcome is reported as “inactive”.
For `CCNc1nc(Cl)nc(NC(C)C)n1`, the outcome was “inactive”.
With `C=CC1(C)OC(=O)N(c2cc(Cl)cc(Cl)c2)C1=O` (configuration not stated) the outcome was “inactive”.
For `Cc1c(F)c(F)c(COC(=O)C2C(/C=C(\Cl)C(F)(F)F)C2(C)C)c(F)c1F` (configuration not stated), the outcome was “inactive”.
For `COP(=S)(OC)Oc1nc(Cl)c(Cl)cc1Cl`, the outcome was “inactive”.

Each compound was assayed on Cyclin Dependent Kinase Inhibitor 1A (CDKN1A), CDKN1A (gene 1026) (assay: LTEA_HepaRG_CDKN1A: Life Technologies and Expression Analysis (LTEA) Assay for Cyclin Dependent Kinase Inhibitor 1A (CDKN1A) using HepaRG (AID 2283450)). Settings: mRNA level, 48 h; actives raise or lower the signal.
Procedure, shortened: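 Read-out is CDKN1A mRNA by TaqMan qRT-PCR, normalized to three housekeeping genes and fitted in both directions against the DMSO baseline. Human HepaRG cells were treated 48 h with test chemicals up to 100 uM in half-log steps, 0.5% DMSO.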
In the case of `CCOC(=O)CC(SP(=S)(OC)OC)C(=O)OCC` (configuration not stated), the outcome is reported as “inactive”.
For `CS/C(C)=N/OC(=O)N(C)SN(C)C(=O)O/N=C(\C)SC`, the outcome was “inactive”.
`OC(c1ccc(Cl)cc1)(c1cncnc1)c1ccccc1Cl` (configuration not stated) was tested, and the AC50 was 70.5 µM (active).
In the case of `C=CCC1=C(C)C(OC(=O)C2C(C=C(C)C)C2(C)C)CC1=O` (configuration not stated), the outcome is reported as “inactive”.
For `CC(C)Oc1cc(-n2nc(C(C)(C)C)oc2=O)c(Cl)cc1Cl`, the AC50 was 84.1 µM (active).
For `Oc1ccccc1-c1ccccc1`, the outcome was “inactive”.
With `CO/C=C(/C(=O)OC)c1ccccc1Oc1cc(Oc2ccccc2C#N)ncn1` the AC50 was 79.5 µM (active) and 78.9 µM (active).
With `N#CC(CCc1ccc(Cl)cc1)(Cn1cncn1)c1ccccc1` (configuration not stated) the AC50 was 60.9 µM (active).
With `COc1nc(NC(C)C)nc(NC(C)C)n1` the outcome was “inactive”.
`CNC(=S)S` was tested, and the outcome was “inactive”.
In the case of `C=CCC1=C(C)[C@@H](OC(=O)[C@@H]2[C@@H](C=C(C)C)C2(C)C)CC1=O`, the outcome is reported as “inactive”.
With `CCNc1nc(Cl)nc(NCC)n1` the outcome was “inactive”.
`CON(C)C(=O)Nc1ccc(Cl)c(Cl)c1` was tested, and the AC50 was 85.8 µM (active).
For `CCOc1cc(Oc2ccc(C(F)(F)F)cc2Cl)ccc1[N+](=O)[O-]`, the outcome was “inactive”.
`CC1=C(C(=O)Nc2ccccc2)SCCO1` was tested, and the outcome was “inactive”.
`CC1COC(Cn2cncn2)(c2ccc(Oc3ccc(Cl)cc3)cc2Cl)O1` (configuration not stated) was tested, and the AC50 was 12.7 µM (active).
With `CCON=C(CC)C1=C(O)CC(c2c(C)cc(C)cc2C)CC1=O` (configuration not stated) the outcome was “inactive”.
For `Cc1cc(Cl)ccc1OCC(=O)O`, the outcome was “inactive”.
With `CCCCNC(=O)n1c(NC(=O)OC)nc2ccccc21` the outcome was “inactive”.
`CCCC1COC(Cn2cncn2)(c2ccc(Cl)cc2Cl)O1` (configuration not stated) was tested, and the AC50 was 33.2 µM (active).
`CCNc1nc(Cl)nc(NC(C)C)n1` was tested, and the outcome was “inactive”.
For `CCOC(=O)C(Cl)Cc1cc(-n2nc(C)n(C(F)F)c2=O)c(F)cc1Cl` (configuration not stated), the outcome was “inactive”.
In the case of `C=CC1(C)OC(=O)N(c2cc(Cl)cc(Cl)c2)C1=O` (configuration not stated), the outcome is reported as “inactive”.
`Cc1c(F)c(F)c(COC(=O)C2C(/C=C(\Cl)C(F)(F)F)C2(C)C)c(F)c1F` (configuration not stated) was tested, and the outcome was “inactive”.
In the case of `COP(=S)(OC)Oc1nc(Cl)c(Cl)cc1Cl`, the outcome is reported as “inactive”.
